# Tests used:
# Assay in all cases: DAPPL (digital affinity profiling via proximity ligation, sequencing); 10 mM Tris-HCl pH 7.5, 50 mM NaCl, 1 mM DTT, 4% glycerol, room temperature, 30 min; GST-TFs on glutathione beads, 16-mer random dsDNA library, 0.1% formaldehyde crosslink after washing; high values mean tight binding
# Settings in all cases: protein: recombinant; tags: N-terminal GST; dsDNA, one strand shown
# [1] = molecular target: T1, FLI1 (Homo sapiens, UniProt Q01543 1-452)
# T1 sequence: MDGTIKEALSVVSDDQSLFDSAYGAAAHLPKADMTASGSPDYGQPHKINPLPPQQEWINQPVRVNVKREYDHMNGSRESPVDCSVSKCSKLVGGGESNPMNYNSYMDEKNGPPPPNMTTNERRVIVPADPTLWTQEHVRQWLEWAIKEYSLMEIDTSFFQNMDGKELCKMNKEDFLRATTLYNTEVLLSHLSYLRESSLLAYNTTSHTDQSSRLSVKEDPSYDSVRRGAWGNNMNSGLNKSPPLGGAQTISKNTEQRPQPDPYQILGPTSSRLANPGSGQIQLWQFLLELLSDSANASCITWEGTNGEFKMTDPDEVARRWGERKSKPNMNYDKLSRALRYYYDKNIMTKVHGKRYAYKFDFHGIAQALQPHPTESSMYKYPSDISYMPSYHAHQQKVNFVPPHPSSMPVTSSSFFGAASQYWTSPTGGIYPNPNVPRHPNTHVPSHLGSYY
# Method in brief: (§1)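 Human transcription factors fused to GST were expressed in yeast, captured on glutathione beads, given DNA barcodes and pooled with a GST-only negative control. Pools were incubated with 200 nmole of a 16-mer random double-stranded DNA library in Tris/NaCl/DTT/glycerol buffer at room temperature for 30 min. They were then washed, crosslinked with 0.1% formaldehyde, proximity-ligated (BsaI/T4 ligase, 1 h, 37 °C), PCR-amplified and sequenced on an Illumina NextSeq500. Binding signal is each 6-mer's read frequency for a factor divided by its frequency for the GST control.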
# [2] = molecular target: T2, ELK1 (Homo sapiens, UniProt P19419 1-428)
# T2 sequence: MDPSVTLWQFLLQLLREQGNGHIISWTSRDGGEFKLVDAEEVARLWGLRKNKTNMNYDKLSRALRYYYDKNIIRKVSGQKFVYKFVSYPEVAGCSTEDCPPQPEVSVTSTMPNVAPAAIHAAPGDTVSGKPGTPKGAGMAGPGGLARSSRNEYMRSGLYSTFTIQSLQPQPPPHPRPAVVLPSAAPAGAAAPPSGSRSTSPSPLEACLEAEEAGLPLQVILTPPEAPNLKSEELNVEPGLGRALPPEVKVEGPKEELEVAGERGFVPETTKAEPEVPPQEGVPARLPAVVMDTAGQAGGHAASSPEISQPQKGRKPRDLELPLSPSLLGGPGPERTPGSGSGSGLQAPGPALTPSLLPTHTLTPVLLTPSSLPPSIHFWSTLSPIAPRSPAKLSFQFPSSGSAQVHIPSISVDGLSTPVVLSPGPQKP
# Method in brief: as §1
# [3] = molecular target: T3, GABPA (Homo sapiens, UniProt Q06546 1-454)
# T3 sequence: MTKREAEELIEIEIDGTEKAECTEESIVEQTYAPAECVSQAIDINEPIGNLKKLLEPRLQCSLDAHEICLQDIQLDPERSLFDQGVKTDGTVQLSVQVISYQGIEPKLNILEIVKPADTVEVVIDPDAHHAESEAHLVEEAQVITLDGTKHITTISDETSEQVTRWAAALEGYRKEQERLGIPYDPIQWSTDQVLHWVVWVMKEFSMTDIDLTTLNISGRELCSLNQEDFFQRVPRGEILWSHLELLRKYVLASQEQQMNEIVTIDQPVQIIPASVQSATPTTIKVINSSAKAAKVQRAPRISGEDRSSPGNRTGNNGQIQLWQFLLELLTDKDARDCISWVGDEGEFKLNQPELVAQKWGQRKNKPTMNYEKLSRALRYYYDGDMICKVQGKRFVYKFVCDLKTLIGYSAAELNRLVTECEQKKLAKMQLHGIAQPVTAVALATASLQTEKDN
# Method in brief: as §1
# [4] = molecular target: T4, ERG (Homo sapiens, UniProt P11308 1-479)
# T4 sequence: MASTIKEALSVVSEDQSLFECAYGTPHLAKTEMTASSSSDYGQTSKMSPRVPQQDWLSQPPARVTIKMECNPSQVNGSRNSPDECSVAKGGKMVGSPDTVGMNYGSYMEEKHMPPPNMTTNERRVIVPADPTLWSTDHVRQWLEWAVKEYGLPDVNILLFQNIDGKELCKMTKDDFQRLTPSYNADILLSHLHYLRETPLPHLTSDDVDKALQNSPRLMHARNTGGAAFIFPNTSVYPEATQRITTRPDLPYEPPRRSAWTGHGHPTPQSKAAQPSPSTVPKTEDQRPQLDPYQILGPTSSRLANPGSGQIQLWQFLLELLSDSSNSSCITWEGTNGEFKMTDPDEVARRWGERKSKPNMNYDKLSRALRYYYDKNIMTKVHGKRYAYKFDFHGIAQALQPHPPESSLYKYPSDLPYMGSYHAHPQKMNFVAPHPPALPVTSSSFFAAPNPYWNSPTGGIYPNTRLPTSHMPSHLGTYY
# Method in brief: as §1
# [5] = molecular target: ELF1 (Homo sapiens, UniProt P32519 1-619)
# ELF1, sequence (P32519 whole entry): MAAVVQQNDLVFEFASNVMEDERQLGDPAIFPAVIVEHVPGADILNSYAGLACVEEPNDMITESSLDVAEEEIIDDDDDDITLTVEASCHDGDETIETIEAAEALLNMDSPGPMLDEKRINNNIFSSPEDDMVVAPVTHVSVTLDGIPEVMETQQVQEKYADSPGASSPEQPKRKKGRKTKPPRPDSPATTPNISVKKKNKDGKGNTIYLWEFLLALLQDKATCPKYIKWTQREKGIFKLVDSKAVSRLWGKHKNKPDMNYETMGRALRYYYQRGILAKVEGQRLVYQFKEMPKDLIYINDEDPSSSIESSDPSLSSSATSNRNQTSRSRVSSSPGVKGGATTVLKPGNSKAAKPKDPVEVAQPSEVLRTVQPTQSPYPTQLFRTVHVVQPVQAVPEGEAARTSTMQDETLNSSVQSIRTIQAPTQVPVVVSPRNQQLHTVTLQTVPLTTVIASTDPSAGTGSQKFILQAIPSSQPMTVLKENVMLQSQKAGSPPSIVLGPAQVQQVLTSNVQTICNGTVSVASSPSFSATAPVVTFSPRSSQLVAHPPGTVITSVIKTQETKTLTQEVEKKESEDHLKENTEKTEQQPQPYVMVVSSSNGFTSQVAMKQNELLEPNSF
# Method in brief: as §1
# [6] = molecular target: T5, EHF (Homo sapiens, UniProt Q9NZC4 1-300)
# T5 sequence: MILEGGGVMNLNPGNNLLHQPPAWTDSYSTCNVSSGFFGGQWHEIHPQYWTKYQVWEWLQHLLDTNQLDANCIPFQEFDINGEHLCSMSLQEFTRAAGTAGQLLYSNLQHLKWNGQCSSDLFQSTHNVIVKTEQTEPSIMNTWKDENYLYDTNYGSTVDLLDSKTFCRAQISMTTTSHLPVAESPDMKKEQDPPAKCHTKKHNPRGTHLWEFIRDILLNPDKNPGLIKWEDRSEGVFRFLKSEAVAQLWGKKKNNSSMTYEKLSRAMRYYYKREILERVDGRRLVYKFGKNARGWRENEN
# Method in brief: as §1
# [7] = molecular target: SPI1 (Homo sapiens, UniProt P17947 1-270)
# Method in brief: as §1
# [8] = molecular target: SPIB (Homo sapiens, UniProt Q01892 1-262)
# SPIB, sequence (Q01892 whole entry): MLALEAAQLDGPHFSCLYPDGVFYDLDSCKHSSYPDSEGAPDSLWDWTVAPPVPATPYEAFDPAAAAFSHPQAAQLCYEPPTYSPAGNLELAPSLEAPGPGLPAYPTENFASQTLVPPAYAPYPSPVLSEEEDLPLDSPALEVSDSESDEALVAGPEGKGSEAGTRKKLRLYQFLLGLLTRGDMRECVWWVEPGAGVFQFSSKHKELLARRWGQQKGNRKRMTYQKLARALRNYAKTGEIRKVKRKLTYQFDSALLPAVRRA
# Method in brief: as §1
# [9] = molecular target: T6, ELK3 (Homo sapiens, UniProt P41970 1-407)
# T6 sequence: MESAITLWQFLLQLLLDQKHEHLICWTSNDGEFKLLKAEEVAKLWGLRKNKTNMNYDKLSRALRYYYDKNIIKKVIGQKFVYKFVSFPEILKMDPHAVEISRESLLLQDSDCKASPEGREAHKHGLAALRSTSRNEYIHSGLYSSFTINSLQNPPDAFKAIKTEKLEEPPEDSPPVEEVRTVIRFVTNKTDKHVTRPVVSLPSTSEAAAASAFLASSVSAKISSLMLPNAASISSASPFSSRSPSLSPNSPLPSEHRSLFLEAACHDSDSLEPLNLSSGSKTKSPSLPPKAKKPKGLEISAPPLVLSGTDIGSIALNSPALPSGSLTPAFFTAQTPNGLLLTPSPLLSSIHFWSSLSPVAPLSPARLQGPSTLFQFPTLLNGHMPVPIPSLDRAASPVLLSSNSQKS
# Method in brief: as §1
sequence,measurement,setting,value
AAATTT,binding signal,[1],"1.31 fold enrichment (6-mer frequency, TF over GST control)"
same,binding signal,[2],"1.31 fold enrichment (6-mer frequency, TF over GST control)"
same,binding signal,[3],"1.26 fold enrichment (6-mer frequency, TF over GST control)"
same,binding signal,[4],"1.3 fold enrichment (6-mer frequency, TF over GST control)"
same,binding signal,[5],"1.25 fold enrichment (6-mer frequency, TF over GST control)"
same,binding signal,[6],"1.33 fold enrichment (6-mer frequency, TF over GST control)"
same,binding signal,[7],"1.22 fold enrichment (6-mer frequency, TF over GST control)"
same,binding signal,[8],"1.45 fold enrichment (6-mer frequency, TF over GST control)"
same,binding signal,[9],"1.28 fold enrichment (6-mer frequency, TF over GST control)"
